{
  "source": "PubChem BioAssay (NCI)",
  "note": "About 83,000 compounds went through this panel and 20% of them were active in at least one assay; those are over-represented in the sample as a whole.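 Each cell line was grown in a 96-well plate and treated with one concentration of compound for 48 hours. Values below 10 were considered active.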 Activity calls are given as the source filed them.",
  "data": [
    {"system": "MDA-MB-468 breast", "assay": "NCI-60 one-dose screen, 48 h (100 = growth as untreated, 0 = no growth, -100 = all killed)", "conditions": "10 µM unless noted", "values": [
      {"smiles": "COc1cc(-c2noc(C[C@@H](NC(=O)OCc3ccccc3)C(C)C)n2)cc(OC)c1OC", "growth": "88.5% (inactive)"},
      {"smiles": "Nc1cc(Br)c(-c2nn3c(CCC(=O)c4nc5ccccc5[nH]4)nnc3s2)c(Br)c1", "growth": "91.8% (inactive)"},
      {"smiles": "CN(O)c1nc(N(C)O)nc(N2CCOCC2)n1", "growth": "-6.58% (active)"},
      {"smiles": "COCCCNC1=C(C#N)C(=O)NC(c2cccs2)S1", "note": "(stereo not given)", "growth": "93.8% (inactive)"},
      {"smiles": "CCN(CC)c1ccc(N=Nc2cc(Cl)ccc2Cl)c(NC(=O)CCC(=O)O)c1", "growth": "107% (inactive)"},
      {"smiles": "CCCCCCCCCCCCCCCCCCNC(=S)N/N=C/c1ccc(OC)c(OC)c1", "growth": "93.5% (inactive)"},
      {"smiles": "O=C(/C=C/c1ccccc1)Nc1ncc(Cc2ccccc2)s1", "growth": "29.7% (inactive)"},
      {"smiles": "CCc1ccc(-c2ccc(NC3CCCCCC3)nn2)cc1S(N)(=O)=O", "growth": "102% (inactive)"},
      {"smiles": "COc1cc2oc(-c3ccc(O)cc3)cc(=O)c2c(O)c1-c1c(OC)cc(O)c2c(=O)cc(-c3ccc(O)cc3)oc12", "growth": "36.1% (inactive)"},
      {"smiles": "O=C(CNc1nc2ccccc2s1)Nc1ccc(-c2nc3ccccc3s2)cc1", "growth": "-17.8% (active)"},
      {"smiles": "CCCCCCC/C(=N\\N=C(N)N)c1ccc(O)cc1", "growth": "-79.7% (active)"},
      {"smiles": "COc1cccc(-n2cc(-c3nc(Cl)c4ccccc4n3)nn2)c1", "growth": "117% (inactive)"},
      {"smiles": "Nc1nc(N)c2c(ccc3c2ccn3Cc2cccc([N+](=O)[O-])c2)n1", "growth": "-84.7% (active)"},
      {"smiles": "CCCCN1C=CCN(CCCC)C1", "growth": "-1.66% (active)"},
      {"smiles": "NS(=O)(=O)c1cccc(Nc2nc(SCC(=O)c3ccc([N+](=O)[O-])cc3)nc3ccccc23)c1", "growth": "0.252% (active)"},
      {"smiles": "O=C(Nc1cccc(-n2cc(-c3ccncc3)c(-c3ccc(O)c(Cl)c3)n2)c1)Nc1cccc(C(F)(F)F)c1", "growth": "18.5% (inactive)"},
      {"smiles": "CC1Cc2ccccc2O1", "note": "(stereo not given)", "growth": "120% (inactive)"},
      {"smiles": "CC(C)=C1C=C2CC[C@@H]3[C@](C)(CCC[C@@]3(C)C(=O)O)[C@H]2CC1", "growth": "0.17% (active)"},
      {"smiles": "CCOC(=O)C1=CN(C)C=C(C(=O)OCC)C1c1cc(Br)c(OCC)c(OC)c1", "growth": "62.1% (inactive)"},
      {"smiles": "C=C1C(=O)O[C@H]2[C@H]1CC/C(COC(=O)c1ccc3ccccc3c1)=C\\CC[C@@]1(C)O[C@@H]21", "growth": "-57.9% (active)"},
      {"smiles": "COc1ccc(NC2=C(I)C(=O)c3ncccc3C2=O)cc1", "growth": "-58% (active)"},
      {"smiles": "Cc1ccc(CNc2ccc3nc(CCC4CCCCC4)[nH]c3c2)cc1", "growth": "-13.2% (active)"},
      {"smiles": "Cc1ccc(S(=O)(=O)Nc2ccc(-c3cc(-c4cccc(F)c4)c(C#N)c(N)n3)cc2)cc1", "growth": "-14.9% (active)"},
      {"smiles": "c1ccc(-c2c(-c3ccccc3)[n+](Cc3ccc4ccccc4c3)c(-c3ccc(-c4nc5ccccc5s4)cc3)n2Cc2ccc3ccccc3c2)cc1", "growth": "-77.8% (active)"},
      {"smiles": "CC1=CC(=O)c2cccc(NC3=NCCO3)c21", "growth": "107% (inactive)"},
      {"smiles": "CC12O[C@H](C[C@@H](OC(=O)c3ccccc3)[C@H]1O)n1c3ccccc3c3c4c(c5c6ccccc6n2c5c31)C(=O)NC4=O", "growth": "81.1% (inactive)"},
      {"smiles": "CCCCC(CCCCCC(CCCC)C1NC(C)Cc2cc(OC)c(OC)cc21)C1NC(C)Cc2cc(OC)c(OC)cc21", "note": "(stereo not given)", "growth": "-84.7% (active)"},
      {"smiles": "CCOC(=O)C1C(=O)C(=O)N(C(C)C)C1C(=O)OCC", "note": "(stereo not given)", "growth": "98.4% (inactive)"},
      {"smiles": "COc1cc2cc(Oc3ccc(NC(=O)c4ccc(Cl)c(C(F)(F)F)c4)cc3)c(C)nc2cc1OC", "growth": "6.44% (active)"},
      {"smiles": "C/C=C/CSC(C)(C)C(=O)NC", "growth": "96.4% (inactive)"},
      {"smiles": "O=C1Nc2c(ccc(Cl)c2Cl)/C1=C\\c1cc(C(F)(F)F)cc(C(F)(F)F)c1", "growth": "7.18% (active)"},
      {"smiles": "COc1cc2cc(COc3nccc(-c4ccc(Cl)cc4)n3)c(=O)[nH]c2cc1OC", "growth": "80.1% (inactive)"},
      {"smiles": "COc1ncc(-c2ccc3nccc(-c4ccnnc4)c3c2)cc1NS(=O)(=O)c1ccc(F)cc1F", "growth": "-73% (active)"},
      {"smiles": "O=C1Nc2ccccc2/C1=N/N1C(=O)CN(CCCl)C1=O", "growth": "107% (inactive)"},
      {"smiles": "Cc1cc(C(=O)O)c(C)cc1C(=O)O", "growth": "96.6% (inactive)"},
      {"smiles": "CC(=O)Nc1ccc(S(=O)(=O)Cl)cc1", "growth": "95% (inactive)"},
      {"smiles": "COc1ccc(-c2csc(NC(=O)N3CCN(c4cc5c(cc4F)c(=O)c(C(=O)O)cn5C4CC4)CC3)n2)cc1", "growth": "-2.96% (active)"},
      {"smiles": "COc1ccc(C/C(C)=C(\\c2ccc(O)cc2)c2ccc(OCCN3CCCCC3)cc2)cc1", "growth": "70.2% (inactive)"},
      {"smiles": "CCCCCCCCCCCCOC(=N)N(C)C", "growth": "104% (inactive)"},
      {"smiles": "Cc1ccccc1N=C(N)Nc1ccccc1C", "note": "(tested in a mixture with another compound)", "growth": "87.1% (inactive)"}
    ]}
  ]
}
